Screens (PubChem BioAssay)
The list is not random: actives were taken first. Their share in the collection is about 4.8%.
DAX1 inh-1: inhibitors of DAX1 repression of SF-1 activated StAR promoter; HEK293T StAR-luciferase reporter, SF-1/DAX-1 repression relief; inhibition, % at 6.8 µM; hit rate 1.1% among 370,000;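 active means inhibition above the mean over all tested compounds plus 3 SD, cut at about 3.6% in these data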;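 further: 0% = DAX-1 cells with DMSO and 100% = cells lacking DAX-1 with DMSO; higher inhibition means more luminescence from relief of DAX-1 repression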
NR1D1 modulator: Rev-erb alpha (human) modulation. Rev-erbα–FITC-DNA binding, fluorescence polarization, 90 min. activity, % at 10 µM. hit rate 0.79% among 370,000. AID 1259318;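 active means activity above about 14%, limit read from the data; passing the limit was not always enough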;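 further: 0% = DMSO wells with 35 nM protein and 100% = DMSO wells with 750 nM protein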
DAX1 inh-2: NR0B1 (DAX1) inhibition; P51843; HEK293 Gal4-DAX1 luciferase reporter, luminescence; inhibition, % at 6.75 µM; hit rate 0.99% among 340,000; AID 504766;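 active means inhibition above the mean over all tested compounds plus 3 SD, cut at about 4.2% in these data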;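 further: 0% = DAX1-transfected cells with DMSO and 100% = empty-vector control cells with DMSO; inhibition shows as a rise in luminescence from relieved DAX1 repression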
Target sequence (P51843 207-470 limits assumed): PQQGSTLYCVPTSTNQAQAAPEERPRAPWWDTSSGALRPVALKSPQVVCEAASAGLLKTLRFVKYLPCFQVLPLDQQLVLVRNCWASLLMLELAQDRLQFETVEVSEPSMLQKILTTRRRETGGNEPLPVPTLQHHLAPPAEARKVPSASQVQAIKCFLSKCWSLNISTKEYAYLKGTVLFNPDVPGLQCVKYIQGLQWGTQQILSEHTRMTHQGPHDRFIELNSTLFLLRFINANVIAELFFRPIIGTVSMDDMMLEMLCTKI
ssDAF-12 act: activators of S. stercoralis DAF-12 nuclear receptor; HEK293 ssDAF-12/GRIP1 lit1-tk-luc reporter, luminescence; % of 3 µM dafachronic acid response; activation, % at 6.8 µM; hit rate 1% among 370,000; AID 652126;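 active means activation above the mean over all tested compounds plus 3 SD, cut at about 0.9% in these data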;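 further: 0% = DMSO-only wells and 100% = 3 µM delta7-dafachronic acid wells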
hcDAF12 agonist: activators of H. contortus DAF-12 nuclear receptor | HEK293 hcDAF-12 lit1-tk-luc reporter, luminescence; 0% DMSO, 100% Δ7-dafachronic acid | activation, % at 6.8 µM | AID 652067 | hit rate 1.4% among 370,000;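 active means activation above the mean of all tested compounds plus 3 SD, cut at about 5.5% in these data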;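 further: 100% = response to 3 µM Δ7-dafachronic acid high control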
hgDAF-12 ag: agonists of H. glycines DAF-12 nuclear receptor; HEK293 GAL4-hgDAF12 UAS-luciferase reporter, agonist luminescence; normalized to butyrate control; activation, % at 6.8 µM; hit rate 1.8% among 370,000; AID 687014;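 active means activation above a cutoff set at the mean of all screened compounds plus 3 SD, cut at about 10% in these data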;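 further: 0% = DMSO wells and 100% = sodium butyrate wells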
* = called active by the depositor.

What do the screens show for `O=C(Nc1ccc(Cl)cc1)Nc1ccccn1`?
DAX1 inh-1: 1; NR1D1 modulator: 0; DAX1 inh-2: 4; ssDAF-12 act: 0; hcDAF12 agonist: 4; hgDAF-12 ag: 12*

How did Cc1cc(NC(=O)Cn2nc(-c3cccs3)ccc2=O)cc(C)c1Br do in these assays?
DAX1 inh-1: 0; NR1D1 modulator: 6; DAX1 inh-2: -1; ssDAF-12 act: -1; hcDAF12 agonist: -1; hgDAF-12 ag: 1

What do the screens show for `Cc1ccc(CSCC(=O)Nc2ccc3c(c2)OCO3)cc1`?
DAX1 inh-1: 0; NR1D1 modulator: -2; DAX1 inh-2: 1; ssDAF-12 act: -1; hcDAF12 agonist: -1; hgDAF-12 ag: 0

How did COc1cccc(NC(=O)Nc2nc(SC)ns2)c1 do in these assays?
DAX1 inh-1: 2; NR1D1 modulator: 3; DAX1 inh-2: 7.2*; ssDAF-12 act: 0; hcDAF12 agonist: 4; hgDAF-12 ag: 12*

How did COC(=O)C1=C(C)N(C)C(=NCc2cccc(C(F)(F)F)c2)NC1c1ccc(C(F)(F)F)cc1 (stereo not given) do in these assays?
DAX1 inh-1: 0; NR1D1 modulator: -4; ssDAF-12 act: -1; hcDAF12 agonist: -2; hgDAF-12 ag: 5

How did COc1ccc(N=C2C(=Nc3ccc(OC)cc3)N(c3ccc(OC)cc3)C(=S)N2C(=O)c2ccc(OC)cc2)cc1 do in these assays?
DAX1 inh-1: 1; NR1D1 modulator: 0; DAX1 inh-2: 1; ssDAF-12 act: -1; hcDAF12 agonist: 2; hgDAF-12 ag: 3

What do the screens show for `C[C@@H]1CCCCO[C@@H](CN(C)Cc2ccncc2)[C@@H](C)CN([C@H](C)CO)C(=O)c2cc(NC(=O)c3ccccc3)ccc2O1`?
DAX1 inh-1: 0; NR1D1 modulator: 10; DAX1 inh-2: 4.8*; ssDAF-12 act: -1; hcDAF12 agonist: -2; hgDAF-12 ag: -1

How did O=C(Nc1ccc(Cl)cc1)c1ccc(OCC2CCCO2)cc1 (stereo not given) do in these assays?
DAX1 inh-1: 0; NR1D1 modulator: -2; DAX1 inh-2: -2; ssDAF-12 act: -1; hcDAF12 agonist: 0; hgDAF-12 ag: 13*

How did COC(=O)C1CN(C2CCCC2)CCS(=O)(=O)N1Cc1ccc(F)cc1 (stereo not given) do in these assays?
DAX1 inh-1: -1; NR1D1 modulator: -6; ssDAF-12 act: -2; hcDAF12 agonist: -2; hgDAF-12 ag: 3

Results for O=c1[nH]ncn1-c1ccccc1 ?
DAX1 inh-1: 0; NR1D1 modulator: 1; DAX1 inh-2: 2; ssDAF-12 act: -1; hcDAF12 agonist: -1; hgDAF-12 ag: -1

How did Cc1ccc(C(O)c2ncc(-c3ccc4ccccc4c3)[nH]2)cc1 (stereo not given) do in these assays?
DAX1 inh-1: 2; NR1D1 modulator: 10; ssDAF-12 act: 0; hcDAF12 agonist: 5; hgDAF-12 ag: 8

Results for CCC(NC(=O)Cn1c(-c2ccccc2)cc(C(C)=O)c1C)c1ccccc1 (stereo not given) ?
DAX1 inh-1: 2; NR1D1 modulator: 0; ssDAF-12 act: -1; hcDAF12 agonist: 1; hgDAF-12 ag: 0

How did Cc1ccc(N(CC(=O)NCC2CCCO2)C(=O)Cn2nnc(-c3cccs3)n2)cc1 (stereo not given) do in these assays?
DAX1 inh-1: 3; NR1D1 modulator: -3; DAX1 inh-2: -1; ssDAF-12 act: 1.1*; hcDAF12 agonist: 5.6*; hgDAF-12 ag: 12*

How did C[C@@H](c1ccccc1)N1C[C@H](COCc2ccccc2)Oc2cc(N3CCC[C@H]3C(N)=O)ccc2S1(=O)=O do in these assays?
DAX1 inh-1: -3; NR1D1 modulator: 0; ssDAF-12 act: -1; hcDAF12 agonist: 0; hgDAF-12 ag: 0

What do the screens show for `O=C(NCC(=O)N1CCCCCC1)c1ccc(Br)cc1`?
DAX1 inh-1: 0; NR1D1 modulator: 6; DAX1 inh-2: 4.4*; ssDAF-12 act: -1; hcDAF12 agonist: 0; hgDAF-12 ag: 2

Results for O=C(c1cc(-c2ccc(Cl)cc2)on1)N1CCOCC1 ?
DAX1 inh-1: 4.0*; NR1D1 modulator: -1; DAX1 inh-2: 1; ssDAF-12 act: 0; hcDAF12 agonist: 4; hgDAF-12 ag: 12*

What do the screens show for `Oc1cccc2ccc(/C=C/c3ccccc3Br)nc12`?
DAX1 inh-1: 0; NR1D1 modulator: 3; DAX1 inh-2: 3; ssDAF-12 act: 0; hcDAF12 agonist: 2; hgDAF-12 ag: 6

Results for O=P(O)(O)c1ccccc1OCCOCCOCCOCCOc1ccccc1P(=O)(O)O ?
DAX1 inh-1: 3; NR1D1 modulator: 8; DAX1 inh-2: 4.4*; ssDAF-12 act: 0; hcDAF12 agonist: 4; hgDAF-12 ag: 7

What do the screens show for `CC(C)(C)c1ccc(C(=O)Nc2cc(Cl)ccc2C(=O)O)cc1`?
NR1D1 modulator: -4; ssDAF-12 act: 0; hcDAF12 agonist: 3; hgDAF-12 ag: 4

How did CCN(Cc1ccncc1)C(=O)C(CO)c1ccccc1 (stereo not given) do in these assays?
DAX1 inh-1: 1; NR1D1 modulator: 1; DAX1 inh-2: -1; ssDAF-12 act: -1; hcDAF12 agonist: -3; hgDAF-12 ag: 11*

What do the screens show for `CC(OC(=O)CC1Sc2ccccc2NC1=O)C(=O)N(C)Cc1ccccc1` (stereo not given)?
DAX1 inh-1: 1; NR1D1 modulator: -1; DAX1 inh-2: 2; ssDAF-12 act: 1.0*; hcDAF12 agonist: 2; hgDAF-12 ag: 3

Results for O=C(CN1C(=O)C2CCCCN2C(=O)c2ccccc21)N1CCCC1 (stereo not given) ?
DAX1 inh-1: -1; NR1D1 modulator: -5; ssDAF-12 act: -1; hcDAF12 agonist: -1; hgDAF-12 ag: -1

How did Cn1c(NC(=O)c2cc(-c3ccc4c(c3)OCO4)nc3ccccc23)cc(=O)n(C)c1=O do in these assays?
DAX1 inh-1: 1; NR1D1 modulator: -2; DAX1 inh-2: 2; ssDAF-12 act: 0; hcDAF12 agonist: 1; hgDAF-12 ag: 3

Results for CN(C)CCCNc1ncnc2c1cnn2-c1ccccc1 ?
DAX1 inh-2: 1

What do the screens show for `CCCC[C@H]1C2CC(OC(=O)Nc3cc(C)cc(C)c3)C(C2)[C@H]2CCCCN21` (stereo not given in full)?
DAX1 inh-1: 0; NR1D1 modulator: 2; ssDAF-12 act: -2; hcDAF12 agonist: -2; hgDAF-12 ag: 7

How did COc1ccc(OCc2cc(C(=O)N[C@H]3CCCCNC3=O)no2)c(Cl)c1 do in these assays?
DAX1 inh-1: 3.6*; NR1D1 modulator: -2; DAX1 inh-2: 1; ssDAF-12 act: -1; hcDAF12 agonist: 1; hgDAF-12 ag: 4

How did O=C(NNc1nc2c(F)cc(F)cc2s1)C1=COCCO1 do in these assays?
DAX1 inh-1: 0; NR1D1 modulator: -1; DAX1 inh-2: 5.6*; ssDAF-12 act: -1; hcDAF12 agonist: 0; hgDAF-12 ag: 6

What do the screens show for `Cc1ccc(Cl)cc1N1C(=O)CC(Sc2ncccn2)C1=O` (stereo not given)?
DAX1 inh-1: 0; NR1D1 modulator: -2; DAX1 inh-2: 4.7*; ssDAF-12 act: 0; hcDAF12 agonist: -1; hgDAF-12 ag: -2
